Counter-ions that a name gives are not always drawn. ± gives the standard deviation of the averaged measurements.

The subject of the assay is Saccharomyces cerevisiae BY4741 SeMeCo community. Briefly: mean cell size (pixel area) (pixels); higher = larger cells. The settings on record: 10 µM; 24 h; SM minimal medium. Put shortly:
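Drug was acoustically predosed into 384-well plates to a final 10 µM in SM medium, and each well received 70 µl of Saccharomyces cerevisiae BY4741 diluted to OD600 = 0.3 from an overnight preculture at OD600 = 1.0. This four-plasmid fluorescent community carries one fluorescent marker per plasmid, and each plasmid complements one auxotrophy. After 24 h, the cells were fixed with paraformaldehyde and imaged by automated confocal microscopy, and Harmony analysis yielded mean cell pixel area per well. Each value is averaged over 3 replicates. Same SeMeCo high-content imaging drug screen: Selleck FDA-approved drugs at 10 µM, 24 h in SM medium, 384-well plates, 3 replicates.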
`CN1C2CCCC1CC(NC(=O)c1nn(C)c3ccccc13)C2` (centres undefined) [Granisetron] showed a mean cell size of 12.3 ± 0.14. As for `CO[C@H]1/C=C/O[C@@]2(C)Oc3c(C)c(O)c4c(c3C2=O)C2=NC3(CCN(CC(C)C)CC3)NC2=C(NC(=O)/C(C)=C\C=C\[C@H](C)[C@H](O)[C@@H](C)[C@@H](O)[C@@H](C)[C@H](OC(C)=O)[C@@H]1C)C4=O` [Rifabutin], the figure is 12.6 ± 0.21.

`Cc1c(C)c2c(c(C)c1O)CC[C@@](C)(CCC[C@H](C)CCC[C@H](C)CCCC(C)C)O2` [Vitamin E] showed a mean cell size of 12.2 ± 0.22. As to `CCCCCNC(=N)N/N=C/c1c[nH]c2ccc(OC)cc12` [Tegaserod Maleate], the mean cell size was found to be 12.23 ± 0.022. As to `COc1ccc2c(c1)C(=O)N(CCc1ccc(S(=O)(=O)NC(=O)NC3CCCCC3)cc1)C(=O)C2(C)C` [Gliquidone], the mean cell size was found to be 12.5 ± 0.12. `CC(C)(C)[C@H]1CC[C@H](CC2=C(O)C(=O)c3ccccc3C2=O)CC1` [Buparvaquone] registered a mean cell size of 12.1 ± 0.18. Compound `CC(=O)OCC1=C(C(=O)O)N2C(=O)[C@@H](NC(=O)CSC(=NC(C)C)NC(C)C)[C@H]2SC1` [Cefathiamidine] gave a mean cell size of 12.3 ± 0.14. With `CCCCCCCCCC(=O)CC(O)S(=O)(=O)O` (centres undefined) [Sodium Houttuyfonate], the mean cell size was found to be 12.02 ± 0.032. As to `COc1ccc2cc3[n+](cc2c1OC)CCc1cc2c(cc1-3)OCO2` [Berberine Sulfate], the mean cell size was determined as 12.3 ± 0.28.

The compound `O=S(=O)(O)CCCCOC[C@H]1O[C@@H]2O[C@H]3[C@H](O)[C@@H](O)[C@@H](O[C@H]4[C@H](O)[C@@H](O)[C@@H](O[C@H]5[C@H](O)[C@@H](O)[C@@H](O[C@H]6[C@H](O)[C@@H](O)[C@@H](O[C@H]7[C@H](O)[C@@H](O)[C@@H](O[C@H]8[C@H](O)[C@@H](O)[C@@H](O[C@H]1[C@H](O)[C@H]2O)O[C@@H]8CO)O[C@@H]7COCCCCS(=O)(=O)O)O[C@@H]6COCCCCS(=O)(=O)O)O[C@@H]5COCCCCS(=O)(=O)O)O[C@@H]4COCCCCS(=O)(=O)O)O[C@@H]3COCCCCS(=O)(=O)O` showed a mean cell size of 12.1 ± 0.26. With `CC(C)CCCCC(=O)N[C@@H](CCN)C(=O)N[C@H](C(=O)N[C@@H](CCN)C(=O)N[C@H]1CCNC(=O)[C@H]([C@@H](C)O)NC(=O)[C@H](CCN)NC(=O)[C@H](CCN)NC(=O)[C@H](CC(C)C)NC(=O)[C@@H](Cc2ccccc2)NC(=O)[C@H](CCN)NC1=O)[C@@H](C)O` [Polymyxin B sulphate], the mean cell size came out at 11.1 ± 0.33.

The compound `CN(C)[C@@H]1C(O)=C(C(N)=O)C(=O)[C@@]2(O)C(O)=C3C(=O)c4c(O)cccc4[C@@](C)(O)[C@H]3C[C@@H]12` [Tetracycline HCl] displayed a mean cell size of 12.3 ± 0.19. Compound `C=CC1=C(C(=O)O)N2C(=O)[C@@H](NC(=O)/C(=N\O)c3csc(N)n3)[C@H]2SC1` [Cefdinir] had a mean cell size of 12.48 ± 0.068. As for `O=C1C(O)=C([C@H]2CC[C@H](c3ccc(Cl)cc3)CC2)C(=O)c2ccccc21` [Atovaquone], the figure is 12.39 ± 0.12. Turning to `COc1cc(O)c(C(=O)Nc2nc(C(=O)NCCN(C(C)C)C(C)C)cs2)cc1OC` [Acotiamide hydrochloride], the mean cell size was determined as 12.4 ± 0.15. Compound `CN(C)[C@@H]1C(O)=C(C(N)=O)C(=O)[C@@]2(O)C(O)=C3C(=O)c4c(O)ccc(Cl)c4[C@@H](O)[C@H]3C[C@@H]12` [Demeclocycline HCl] yielded a mean cell size of 12.5 ± 0.32. Compound `O=c1[nH]cnc2c1ncn2[C@H]1CC[C@@H](CO)O1` [Didanosine] displayed a mean cell size of 12.4 ± 0.19. `NS(=O)(=O)c1cc(C(=O)O)c(NCc2ccco2)cc1Cl` [Furosemide] gave a mean cell size of 12.5 ± 0.21. For the compound `COC(=O)C1=C(C)NC(C)=C(C(=O)OC(C)(C)CN(C)CCC(c2ccccc2)c2ccccc2)C1c1cccc([N+](=O)[O-])c1` (centres undefined) [Lercanidipine hydrochloride], the mean cell size was 12.3 ± 0.19.

Compound `CN(C)c1cc(NC(=O)CNC(C)(C)C)c(O)c2c1C[C@H]1C[C@H]3[C@H](N(C)C)C(O)=C(C(N)=O)C(=O)[C@@]3(O)C(O)=C1C2=O` [Tigecycline] gave a mean cell size of 12.8 ± 0.2. As for `CC(c1cc2ccccc2s1)N(O)C(N)=O` (centres undefined) [Zileuton], the figure is 12.6 ± 0.19; as for `C[C@@H]1NC(=O)[C@@H](N)CNC(=O)[C@H](C2CCNC(=N)N2)NC(=O)/C(=C/NC(N)=O)NC(=O)[C@H](CNC(=O)CC(N)CCCN)NC1=O.N=C1NCC[C@H]([C@@H]2NC(=O)/C(=C/NC(N)=O)NC(=O)[C@H](CNC(=O)C[C@@H](N)CCCN)NC(=O)[C@H](CO)NC(=O)[C@@H](N)CNC2=O)N1` [Capreomycin Sulfate], 12.1 ± 0.22; as for `Nc1nc2[nH]cc(CCc3ccc(C(=O)N[C@@H](CCC(=O)O)C(=O)O)cc3)c2c(=O)[nH]1` [Pemetrexed Disodium Hydrate], 14.5 ± 0.077. With `C=C1c2cccc(O)c2C(=O)C2=C(O)[C@]3(O)C(=O)C(C(N)=O)=C(O)[C@@H](N(C)C)[C@@H]3[C@@H](O)[C@H]12` [Methacycline HCl], the mean cell size came to 12.2 ± 0.23. The compound `C=C1CC[C@@H]2[C@](C)(CO)[C@H](O)CC[C@@]2(C)[C@H]1C/C=C1\C=COC1=O` [Dehydroandrographolide] gave a mean cell size of 12.37 ± 0.086. With `CN(C)[C@@H]1C(O)=C(C(N)=O)C(=O)[C@@]2(O)C(O)=C3C(=O)c4c(O)ccc(Cl)c4[C@@](C)(O)[C@H]3C[C@@H]12` [Chlortetracycline HCl], the mean cell size was 12.4 ± 0.2. `COc1ccc([C@H]2CNC(=O)C2)cc1OC1CCCC1` [S- (+)-Rolipram] displayed a mean cell size of 12.43 ± 0.11. The compound `CNS(=O)(=O)Cc1ccc2[nH]cc(CCN(C)C)c2c1` [Sumatriptan Succinate] yielded a mean cell size of 12.34 ± 0.1. Compound `CCCCCCCCCC(=O)N[C@H]1[C@H](Oc2c3cc4cc2Oc2ccc(cc2Cl)[C@@H](O[C@@H]2O[C@H](CO)[C@@H](O)[C@H](O)[C@H]2NC(C)=O)[C@@H]2NC(=O)[C@H](NC(=O)[C@@H]4NC(=O)[C@H]4NC(=O)[C@@H](Cc5ccc(c(Cl)c5)O3)NC(=O)[C@H](N)c3ccc(O)c(c3)Oc3cc(O)cc4c3)c3ccc(O)c(c3)-c3c(OC4O[C@H](CO)[C@@H](O)[C@H](O)[C@@H]4O)cc(O)cc3[C@@H](C(=O)O)NC2=O)O[C@H](CO)[C@@H](O)[C@@H]1O` (some centres undefined) [Teicoplanin] had a mean cell size of 11.8 ± 0.16.

(Values after the supplement of paper PMC8975748.)
